Data reported in PubChem BioAssay (EPA / NIEHS).
Some compounds were tested as several samples or in several runs, with calls that do not always agree. The source made the active and inactive calls. The calls were made as follows: active = hit-call score of the fitted dose curve at least 0.9, where 1 is the maximum; inactive = score below 0.9.

How the values were obtained:
[1] = BSK_CASM3C_SRB: Viability Assessment in the BioMAP Diversity Plus: CASM3C Assay (AID 2283050); conditions: primary human coronary artery smooth muscle cells;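 also: cells exposed to compound for 24 h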
[2] = read-out: Thrombomodulin, THBD (gene 7056); assay: BSK_CASM3C_Thrombomodulin: BioMAP Diversity Plus: CASM3C Assay for Thrombomodulin Biomarker Activity (AID 2283051); conditions: primary human coronary artery smooth muscle cells; actives raise or lower the signal;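 also: thrombomodulin protein level measured by ELISA 24 h after dosing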
[3] = read-out: Tissue Factor, F3 (gene 2152); assay: BSK_CASM3C_TissueFactor: BioMAP Diversity Plus: CASM3C Assay for Tissue Factor Biomarker Activity (AID 2283052); conditions: primary human coronary artery smooth muscle cells; actives raise or lower the signal;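 also: cell surface tissue factor protein level read by ELISA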
[4] = read-out: Interferon-gamma inducible Protein 10 (IP10), CXCL10 (gene 3627); assay: BSK_hDFCGF_IP10: BioMAP Diversity Plus: hDFCGF Assay for Interferon-gamma inducible Protein 10 (IP10) Biomarker Activity (AID 2283053); conditions: primary human foreskin fibroblasts; actives raise or lower the signal
Summary of the method: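 Primary human foreskin fibroblasts exposed to chemicals for 24 h. IP-10 measured by ELISA; changes fitted bidirectionally against DMSO baseline.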

[5] = read-out: Urokinase-type plasminogen activator receptor (uPAR), PLAUR (gene 5329); assay: BSK_CASM3C_uPAR: BioMAP Diversity Plus: CASM3C Assay for Urokinase-type plasminogen activator receptor (uPAR) Biomarker Activity (AID 2283054); conditions: primary human coronary artery smooth muscle cells; actives raise or lower the signal;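 also: cell-surface uPAR protein level quantified by ELISA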
[6] = read-out: Vascular cell adhesion molecule 1 (VCAM1), VCAM1 (gene 7412); assay: BSK_CASM3C_VCAM1: BioMAP Diversity Plus: CASM3C Assay for Vascular cell adhesion molecule 1 (VCAM1) Biomarker Activity (AID 2283055); conditions: primary human coronary artery smooth muscle cells; actives raise or lower the signal;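 also: VCAM-1 protein level quantified by ELISA on the cells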
[7] = read-out: Collagen III, COL3A1 (gene 1281); assay: BSK_hDFCGF_CollagenIII: BioMAP Diversity Plus: hDFCGF Assay for Collagen III Biomarker Activity (AID 2283056); conditions: primary human foreskin fibroblasts; actives raise or lower the signal
Summary of the method: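 ELISA read-out of collagen III from human skin fibroblast cultures sampled 24 h post-dosing. Values were derived by bidirectional fitting relative to the DMSO vehicle control.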

[8] = read-out: Epidermal growth factor receptor (EGFR), EGFR (gene 1956); assay: BSK_hDFCGF_EGFR: BioMAP Diversity Plus: hDFCGF Assay for Epidermal growth factor receptor (EGFR) Biomarker Activity (AID 2283057); conditions: primary human foreskin fibroblasts; actives raise or lower the signal
Summary of the method: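 Primary human foreskin fibroblasts (hDFCGF system), sampled 24 h after dosing; EGFR quantified by ELISA. Bidirectional fit relative to DMSO baseline; SRB total-protein staining in parallel cultures for cytotoxicity.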

[9] = read-out: Interleukin-8 (IL8), CXCL8 (gene 3576); assay: BSK_hDFCGF_IL8: BioMAP Diversity Plus: hDFCGF Assay for Interleukin-8 (IL8) Biomarker Activity (AID 2283058); conditions: primary human foreskin fibroblasts; actives raise or lower the signal
Summary of the method: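 Cells used are human skin primary fibroblasts. Chemical is added, cultures run 24 h, then IL-8 is quantified by ELISA, and gain or loss versus DMSO control is fitted in both directions.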

[10] = BSK_hDFCGF_Proliferation: Cell Proliferation Assessment in the BioMAP Diversity Plus: hDFCGF Assay (AID 2283059); conditions: primary human foreskin fibroblasts;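 also: curves fitted for both rise and fall of signal versus DMSO baseline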
Summary of the method: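 Total protein read at 560 nm after 0.1% SRB staining of TCA-fixed human skin fibroblasts, […]. Activity is fitted in both directions relative to DMSO as baseline.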

[11] = read-out: Macrophage colony-stimulating factor (MCSF), CSF1 (gene 1435); assay: BSK_hDFCGF_MCSF: BioMAP Diversity Plus: hDFCGF Assay for Macrophage colony-stimulating factor (MCSF) Biomarker Activity (AID 2283060); conditions: primary human foreskin fibroblasts; actives raise or lower the signal
Summary of the method: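 Primary human foreskin fibroblasts dosed with chemical; 24 h later, M-CSF quantified by ELISA; curves fitted in both directions vs DMSO negative control.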

[12] = BSK_hDFCGF_SRB: Viability Assessment in the BioMAP Diversity Plus: hDFCGF Assay (AID 2283061); conditions: primary human foreskin fibroblasts;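 also: cells exposed to compound for 24 h before the read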
Summary of the method: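 Readout is SRB absorbance at 560 nm, reflecting total protein in parallel cultures of human foreskin fibroblasts harvested 24 h after chemical dosing. Activity was fitted bidirectionally relative to DMSO.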

[13] = read-out: TIMP metallopeptidase inhibitor 1 (TIMP1), TIMP1 (gene 7076); assay: BSK_hDFCGF_TIMP1: BioMAP Diversity Plus: hDFCGF Assay for TIMP metallopeptidase inhibitor 1 (TIMP1) Biomarker Activity (AID 2283062); conditions: primary human foreskin fibroblasts; actives raise or lower the signal
Summary of the method: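 Human skin fibroblasts (primary), hDFCGF system; compound exposure 24 h; TIMP-1 by ELISA; bidirectional fit vs DMSO negative control; overt cytotoxicity by SRB in parallel wells.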

[14] = read-out: Monokine induced gamma interferon (MIG), CXCL9 (gene 4283); assay: BSK_hDFCGF_MIG: BioMAP Diversity Plus: hDFCGF Assay for Monokine induced gamma interferon (MIG) Biomarker Activity (AID 2283063); conditions: primary human foreskin fibroblasts; actives raise or lower the signal
Summary of the method: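 Chemicals were added to primary human foreskin fibroblast cultures, which were sampled 24 h later. MIG levels were then quantified by ELISA and responses fitted in both directions relative to DMSO.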

[15] = read-out: Matrix Metallopeptidase 1 (MMP1), MMP1 (gene 4312); assay: BSK_hDFCGF_MMP1: BioMAP Diversity Plus: hDFCGF Assay for Matrix Metallopeptidase 1 (MMP1) Biomarker Activity (AID 2283064); conditions: primary human foreskin fibroblasts; actives raise or lower the signal
Summary of the method: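 Primary human foreskin fibroblasts in the hDFCGF system were dosed with test chemical, and MMP1 was measured by ELISA 24 h later. Values come from bidirectional curve fitting against the DMSO baseline.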

[16] = read-out: Vascular cell adhesion molecule 1 (VCAM1), VCAM1 (gene 7412); assay: BSK_hDFCGF_VCAM1: BioMAP Diversity Plus: hDFCGF Assay for Vascular cell adhesion molecule 1 (VCAM1) Biomarker Activity (AID 2283065); conditions: primary human foreskin fibroblasts; actives raise or lower the signal;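 as to AC50: VCAM-1 protein level quantified by ELISA after 24 h chemical exposure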
Summary of the method: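 Human foreskin fibroblast primary cells, chemical exposure 24 h; VCAM-1 by ELISA; bidirectional fit, DMSO = negative control/baseline.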

[17] = read-out: Plasminogen activator inhibitor-1 (PAI1), SERPINE1 (gene 5054); assay: BSK_hDFCGF_PAI1: BioMAP Diversity Plus: hDFCGF Assay for Plasminogen activator inhibitor-1 (PAI1) Biomarker Activity (AID 2283066); conditions: primary human foreskin fibroblasts; actives raise or lower the signal
Summary of the method: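 Human foreskin fibroblast primary cells, 24 h chemical exposure; PAI-1 measured by ELISA. Bidirectional fitting relative to DMSO; parallel cultures stained with SRB for total protein to flag overt cytotoxicity.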

[18] = read-out: Intercellular Adhesion Molecule 1 (ICAM1), ICAM1 (gene 3383); assay: BSK_KF3CT_ICAM1: BioMAP Diversity Plus: KF3CT Assay for Intercellular Adhesion Molecule 1 (ICAM1) Biomarker Activity (AID 2283067); conditions: primary human keratinocytes with fibroblasts; actives raise or lower the signal
Summary of the method: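 ICAM-1 levels are measured by ELISA 24 h after dosing a primary human co-culture of keratinocytes and foreskin fibroblasts. Activity in either direction is fitted relative to DMSO vehicle.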

[19] = read-out: Interferon-gamma inducible Protein 10 (IP10), CXCL10 (gene 3627); assay: BSK_KF3CT_IP10: BioMAP Diversity Plus: KF3CT Assay for Interferon-gamma inducible Protein 10 (IP10) Biomarker Activity (AID 2283068); conditions: primary human keratinocytes with fibroblasts; actives raise or lower the signal
Summary of the method: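 Human keratinocyte plus foreskin fibroblast primary co-culture exposed to test chemical for 24 h; IP-10 measured by ELISA. Concentration-response fitted bidirectionally against DMSO control as baseline.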

[20] = BSK_KF3CT_SRB: Viability Assessment in the BioMAP Diversity Plus: KF3CT Assay (AID 2283069); conditions: primary human keratinocytes with fibroblasts;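 also: total protein by sulforhodamine B staining as a cytotoxicity measure; read 24 h after compound addition; fitted for both signal gain and loss against DMSO baseline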
Summary of the method: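 Human primary keratinocyte plus foreskin fibroblast co-culture exposed to chemicals for 24 h. Total protein measured by 0.1% sulforhodamine B staining after 10% TCA fixation, read at 560 nm; bidirectional fitting versus DMSO baseline.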

Measured: AC50

CCc1ccc(O)c(C(C)(C)C)c1
inactive: [1] | [2] | [3] | [5] | [6] | [8]
active: [4] 35.2 µM | [7] 20 µM | [9] 36.3 µM | [10] 34.5 µM | [11] 27.4 µM | [12] 36.2 µM | [13] 31.1 µM | [14] 32.6 µM | [15] 31.8 µM | [16] 30.4 µM | [17] 28.1 µM | [18] 31.2 µM | [19] 36.8 µM | [20] 35.7 µM

CC(C)CCCCCCOC(=O)C1CCCCC1C(=O)OCCCCCCC(C)C (configuration not stated)
inactive: all assays above

CCCCN1C(=O)[C@@H]([C@H](O)C2CCCCC2)NC(=O)C12CCN(Cc1ccc(Oc3ccc(C(=O)O)cc3)cc1)CC2
active: [4] 31.2 µM | [10] 20 µM | [12] 20 µM | [15] 7.18 µM | [16] 31 µM
not listed: [7]
inactive: all other assays above

NC(N)=O
not listed: [11]
inactive: all other assays above

O=C(O)c1ccc2c(c1)nc(C(=O)NC1CCN(C3CC3)CC1)n2Cc1cc(-c2ccc(Cl)s2)on1
inactive: all assays above

C[Si](C)(C)C(F)(F)C(F)(F)C(F)(F)F
inactive: [1] | [2] | [3] | [5] | [6] | [7] | [8] | [9] | [10] | [11] | [12] | [13] | [14] | [15] | [16] | [17] | [18] | [19] | [20]
active: [12] 30 µM

O=c1[nH]cnc2c1ncn2[C@H]1CC[C@@H](CO)O1
not listed: [11]
inactive: all other assays above

CNC(C)=O
inactive: all assays above

FC(F)(F)C(F)(F)C(F)(F)C(F)(F)C(F)(F)C(F)(F)I
inactive: [1] | [2] | [3] | [5] | [6] | [7] | [8] | [9] | [10] | [11] | [12] | [13] | [14] | [15] | [16] | [17] | [18] | [19] | [20]
active: [7] 30 µM | [10] 50.7 µM | [16] 48.3 µM

OCc1c[nH]c2ccccc12
active: [2] 184 nM | [10] 23.8 µM | [15] 0.655 µM | [16] 3.97 µM | [17] 4.75 µM
inactive: all other assays above

CCCCCCCCN(C)C
not listed: [4]
inactive: all other assays above

O=C(O)c1cccc(C(=O)O)c1
active: [3] 357 nM
not listed: [4]
inactive: all other assays above

O=C1CN(N=Cc2ccc([N+](=O)[O-])o2)C(=O)N1
active: [10] 30.6 µM
inactive: all other assays above
